According to the supplement of paper PMC11732987, “Enantioselective OTUD7B fragment discovery through chemoproteomics screening and high-throughput optimisation” (Communications Chemistry, 2025):

Assays:
Assay in all cases: log2 ratio of Biotin-Ahx-Ub-VS probe labelling (fragment/DMSO); higher = less target engagement (more negative = stronger competition), active = hit call of the paper (q ≤ 0.05, log2 ratio ≤ -1)
Details in all cases: compound concentration: 200 uM; treatment time: 3 h
USP42 = molecular target: T1, USP42 (UniProt Q9H9J4)
T1 sequence (whole entry): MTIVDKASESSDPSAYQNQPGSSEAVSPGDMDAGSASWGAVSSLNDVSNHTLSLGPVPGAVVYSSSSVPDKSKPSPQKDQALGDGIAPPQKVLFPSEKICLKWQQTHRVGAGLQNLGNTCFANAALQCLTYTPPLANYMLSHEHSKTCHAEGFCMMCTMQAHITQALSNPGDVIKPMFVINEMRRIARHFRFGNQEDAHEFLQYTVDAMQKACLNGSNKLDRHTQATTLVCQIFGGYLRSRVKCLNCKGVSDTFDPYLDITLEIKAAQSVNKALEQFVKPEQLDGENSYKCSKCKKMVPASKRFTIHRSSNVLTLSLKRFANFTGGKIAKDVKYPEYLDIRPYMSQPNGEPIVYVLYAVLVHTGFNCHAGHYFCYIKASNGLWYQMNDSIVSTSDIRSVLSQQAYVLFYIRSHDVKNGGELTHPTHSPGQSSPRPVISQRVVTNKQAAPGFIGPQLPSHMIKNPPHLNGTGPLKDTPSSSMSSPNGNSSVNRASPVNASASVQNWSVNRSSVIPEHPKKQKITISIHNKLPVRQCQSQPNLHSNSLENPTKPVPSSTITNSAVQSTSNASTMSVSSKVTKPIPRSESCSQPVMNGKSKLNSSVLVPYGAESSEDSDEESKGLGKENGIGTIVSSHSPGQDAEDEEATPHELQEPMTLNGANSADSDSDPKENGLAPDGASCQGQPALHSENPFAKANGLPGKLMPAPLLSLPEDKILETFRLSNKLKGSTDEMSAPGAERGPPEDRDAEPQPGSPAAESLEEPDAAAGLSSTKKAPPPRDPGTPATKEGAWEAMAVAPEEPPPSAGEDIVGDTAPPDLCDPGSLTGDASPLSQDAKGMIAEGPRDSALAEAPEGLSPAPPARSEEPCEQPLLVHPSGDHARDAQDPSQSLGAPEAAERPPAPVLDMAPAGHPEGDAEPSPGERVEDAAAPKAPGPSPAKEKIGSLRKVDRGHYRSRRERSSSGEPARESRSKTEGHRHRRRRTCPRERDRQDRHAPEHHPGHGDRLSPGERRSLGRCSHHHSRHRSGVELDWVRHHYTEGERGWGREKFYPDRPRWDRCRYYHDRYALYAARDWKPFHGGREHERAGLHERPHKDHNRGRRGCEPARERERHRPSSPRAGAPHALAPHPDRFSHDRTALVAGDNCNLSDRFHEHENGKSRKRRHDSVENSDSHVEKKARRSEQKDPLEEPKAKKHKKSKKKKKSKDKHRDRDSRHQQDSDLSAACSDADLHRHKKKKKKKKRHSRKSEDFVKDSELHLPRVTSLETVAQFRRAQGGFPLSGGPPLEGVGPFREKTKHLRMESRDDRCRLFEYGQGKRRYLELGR
In short: (§1)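 HEK293T lysate (495 µg per sample, in Tris/CHAPS/IGEPAL buffer with protease inhibitors) was exposed in triplicate for 3 h to fragment at 200 µM or to vehicle, then to Biotin-Ahx-Ub-VS at 0.5 µM final for 1 h. Labelled DUBs were enriched on NeutrAvidin, digested with LysC and trypsin, and analysed by diaPASEF LC-MS/MS. Spectronaut label-free quantities were normalised to the global median, and values are average log2 ratios of fragment over vehicle from an unpaired t-test. Only proteins with ≥2 unique peptides were used.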

USP46 = USP46 (UniProt P62068)
In short: as §1

USP47 = molecular target: T2, USP47 (UniProt Q96K76)
T2 sequence (whole entry): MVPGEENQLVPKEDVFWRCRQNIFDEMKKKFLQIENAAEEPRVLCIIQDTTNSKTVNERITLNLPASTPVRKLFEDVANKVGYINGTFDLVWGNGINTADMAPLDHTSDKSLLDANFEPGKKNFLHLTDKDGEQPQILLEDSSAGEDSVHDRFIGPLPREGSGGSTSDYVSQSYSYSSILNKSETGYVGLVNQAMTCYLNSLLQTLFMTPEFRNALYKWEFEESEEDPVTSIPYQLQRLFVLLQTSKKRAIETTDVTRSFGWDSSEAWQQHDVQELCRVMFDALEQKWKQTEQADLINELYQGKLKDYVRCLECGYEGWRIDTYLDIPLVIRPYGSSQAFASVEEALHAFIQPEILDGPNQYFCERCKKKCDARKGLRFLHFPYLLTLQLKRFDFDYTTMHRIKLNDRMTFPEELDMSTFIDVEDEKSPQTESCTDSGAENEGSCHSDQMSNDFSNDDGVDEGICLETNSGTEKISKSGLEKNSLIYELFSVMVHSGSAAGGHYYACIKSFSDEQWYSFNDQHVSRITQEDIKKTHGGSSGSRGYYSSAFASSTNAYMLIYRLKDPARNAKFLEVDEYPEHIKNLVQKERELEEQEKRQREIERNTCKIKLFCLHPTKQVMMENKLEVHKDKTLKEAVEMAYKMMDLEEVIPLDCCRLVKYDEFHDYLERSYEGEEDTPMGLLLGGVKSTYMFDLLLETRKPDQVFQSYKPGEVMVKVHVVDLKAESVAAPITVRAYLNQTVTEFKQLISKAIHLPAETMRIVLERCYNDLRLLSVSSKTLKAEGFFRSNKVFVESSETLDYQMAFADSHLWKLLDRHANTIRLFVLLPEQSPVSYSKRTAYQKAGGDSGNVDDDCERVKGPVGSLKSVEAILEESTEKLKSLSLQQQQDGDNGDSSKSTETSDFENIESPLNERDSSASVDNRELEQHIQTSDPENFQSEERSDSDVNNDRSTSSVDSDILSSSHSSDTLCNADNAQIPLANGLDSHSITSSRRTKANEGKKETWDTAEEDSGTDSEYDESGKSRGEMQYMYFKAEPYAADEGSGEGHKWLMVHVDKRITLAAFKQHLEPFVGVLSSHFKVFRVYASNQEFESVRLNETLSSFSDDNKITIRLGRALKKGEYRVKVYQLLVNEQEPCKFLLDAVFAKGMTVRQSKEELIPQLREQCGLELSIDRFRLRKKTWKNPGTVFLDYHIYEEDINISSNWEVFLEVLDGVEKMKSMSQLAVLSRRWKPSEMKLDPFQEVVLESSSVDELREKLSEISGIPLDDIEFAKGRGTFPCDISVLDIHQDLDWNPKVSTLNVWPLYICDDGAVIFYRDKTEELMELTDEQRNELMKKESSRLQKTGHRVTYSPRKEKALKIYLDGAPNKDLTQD
In short: as §1

USP48 = molecular target: T3, USP48 (UniProt Q86UV5)
T3 sequence (whole entry): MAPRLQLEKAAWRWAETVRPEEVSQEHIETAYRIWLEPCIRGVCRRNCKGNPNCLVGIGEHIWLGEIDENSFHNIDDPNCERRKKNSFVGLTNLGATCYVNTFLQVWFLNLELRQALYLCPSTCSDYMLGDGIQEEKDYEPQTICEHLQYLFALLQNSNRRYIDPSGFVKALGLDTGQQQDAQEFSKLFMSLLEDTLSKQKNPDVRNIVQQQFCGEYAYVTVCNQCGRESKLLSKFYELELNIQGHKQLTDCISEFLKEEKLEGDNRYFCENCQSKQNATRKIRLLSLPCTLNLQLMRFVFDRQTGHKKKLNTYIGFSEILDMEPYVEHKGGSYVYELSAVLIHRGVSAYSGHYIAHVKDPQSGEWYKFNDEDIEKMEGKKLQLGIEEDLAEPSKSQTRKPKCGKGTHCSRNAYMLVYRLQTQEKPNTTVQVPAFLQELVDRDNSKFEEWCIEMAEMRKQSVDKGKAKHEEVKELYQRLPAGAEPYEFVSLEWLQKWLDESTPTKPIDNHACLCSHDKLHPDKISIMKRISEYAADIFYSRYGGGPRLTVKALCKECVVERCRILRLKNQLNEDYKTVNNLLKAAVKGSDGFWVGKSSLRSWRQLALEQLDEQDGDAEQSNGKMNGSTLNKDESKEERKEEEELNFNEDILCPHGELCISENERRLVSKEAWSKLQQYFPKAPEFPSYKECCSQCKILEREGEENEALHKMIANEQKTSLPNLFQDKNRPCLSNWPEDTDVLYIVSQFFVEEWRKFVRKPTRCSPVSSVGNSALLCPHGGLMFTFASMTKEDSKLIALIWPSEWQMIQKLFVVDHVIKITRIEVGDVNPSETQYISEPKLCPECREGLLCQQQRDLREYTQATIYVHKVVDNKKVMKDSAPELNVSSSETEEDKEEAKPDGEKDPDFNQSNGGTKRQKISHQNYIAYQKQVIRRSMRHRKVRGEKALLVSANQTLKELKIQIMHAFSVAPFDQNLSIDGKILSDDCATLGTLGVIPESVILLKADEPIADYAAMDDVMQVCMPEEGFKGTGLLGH
In short: as §1

USP5 = molecular target: T4, USP5 (UniProt P45974)
T4 sequence (whole entry): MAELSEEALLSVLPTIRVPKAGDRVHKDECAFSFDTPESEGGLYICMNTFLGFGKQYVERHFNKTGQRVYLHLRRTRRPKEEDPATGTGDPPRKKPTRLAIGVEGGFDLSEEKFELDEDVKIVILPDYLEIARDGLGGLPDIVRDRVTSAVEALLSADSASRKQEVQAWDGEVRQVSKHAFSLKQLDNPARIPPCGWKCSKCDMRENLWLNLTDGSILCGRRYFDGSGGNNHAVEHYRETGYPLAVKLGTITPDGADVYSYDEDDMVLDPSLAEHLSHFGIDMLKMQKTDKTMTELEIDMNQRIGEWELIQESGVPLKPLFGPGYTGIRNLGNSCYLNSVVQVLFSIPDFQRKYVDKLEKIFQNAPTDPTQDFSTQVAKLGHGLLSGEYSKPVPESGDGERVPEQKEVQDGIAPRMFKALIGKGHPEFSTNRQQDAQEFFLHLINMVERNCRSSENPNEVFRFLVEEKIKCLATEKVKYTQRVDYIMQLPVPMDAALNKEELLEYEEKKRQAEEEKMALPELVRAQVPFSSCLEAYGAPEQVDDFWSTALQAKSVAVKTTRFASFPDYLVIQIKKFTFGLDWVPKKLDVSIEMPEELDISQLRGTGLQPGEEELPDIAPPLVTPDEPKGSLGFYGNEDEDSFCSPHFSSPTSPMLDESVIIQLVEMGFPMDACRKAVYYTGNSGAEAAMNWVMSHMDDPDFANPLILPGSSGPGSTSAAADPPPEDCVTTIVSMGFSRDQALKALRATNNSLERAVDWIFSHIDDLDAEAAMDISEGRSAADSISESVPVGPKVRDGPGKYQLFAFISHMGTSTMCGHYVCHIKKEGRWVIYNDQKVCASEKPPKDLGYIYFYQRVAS
In short: as §1

USP54 = USP54 (UniProt Q70EL1)
In short: as §1

USP7 = USP7 (UniProt Q93009)
In short: as §1

USP8 = molecular target: T5, USP8 (UniProt P40818)
T5 sequence (whole entry): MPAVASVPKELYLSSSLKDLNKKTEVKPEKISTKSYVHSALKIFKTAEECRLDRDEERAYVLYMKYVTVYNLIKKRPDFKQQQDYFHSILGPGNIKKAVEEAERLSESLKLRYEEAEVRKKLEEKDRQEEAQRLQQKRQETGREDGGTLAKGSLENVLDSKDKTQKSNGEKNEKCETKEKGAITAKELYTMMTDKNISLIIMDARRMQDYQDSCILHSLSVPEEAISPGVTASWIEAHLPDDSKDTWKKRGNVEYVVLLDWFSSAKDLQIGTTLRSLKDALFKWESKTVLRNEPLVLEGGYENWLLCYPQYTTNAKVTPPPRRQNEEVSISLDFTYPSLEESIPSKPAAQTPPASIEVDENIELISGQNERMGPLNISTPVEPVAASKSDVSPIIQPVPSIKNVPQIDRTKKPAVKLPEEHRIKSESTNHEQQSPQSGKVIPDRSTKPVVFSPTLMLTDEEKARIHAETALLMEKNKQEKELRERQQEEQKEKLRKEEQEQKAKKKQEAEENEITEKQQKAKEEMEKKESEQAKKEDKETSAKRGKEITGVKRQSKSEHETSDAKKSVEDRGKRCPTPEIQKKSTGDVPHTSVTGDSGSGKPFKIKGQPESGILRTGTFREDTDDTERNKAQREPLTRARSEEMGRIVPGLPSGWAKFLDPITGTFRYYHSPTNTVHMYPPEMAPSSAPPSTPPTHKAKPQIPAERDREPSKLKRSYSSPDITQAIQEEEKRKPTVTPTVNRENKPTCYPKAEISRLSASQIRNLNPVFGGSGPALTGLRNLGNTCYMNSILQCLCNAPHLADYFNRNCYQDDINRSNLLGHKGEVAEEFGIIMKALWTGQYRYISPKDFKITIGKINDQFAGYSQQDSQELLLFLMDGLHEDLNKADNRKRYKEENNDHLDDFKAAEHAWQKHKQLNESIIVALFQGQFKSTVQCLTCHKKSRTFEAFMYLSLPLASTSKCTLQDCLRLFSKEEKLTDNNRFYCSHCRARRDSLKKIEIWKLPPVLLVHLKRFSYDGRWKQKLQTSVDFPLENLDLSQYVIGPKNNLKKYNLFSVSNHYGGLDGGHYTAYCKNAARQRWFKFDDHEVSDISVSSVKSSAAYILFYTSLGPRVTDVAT
In short: as §1

USP9X = USP9X (UniProt Q93008)
In short: as §1

UniProt O00487 = molecular target: UniProt O00487
In short: as §1

Measured: log2 ratio of Biotin-Ahx-Ub-VS probe labelling

Sequence of USP46 (P62068 whole entry): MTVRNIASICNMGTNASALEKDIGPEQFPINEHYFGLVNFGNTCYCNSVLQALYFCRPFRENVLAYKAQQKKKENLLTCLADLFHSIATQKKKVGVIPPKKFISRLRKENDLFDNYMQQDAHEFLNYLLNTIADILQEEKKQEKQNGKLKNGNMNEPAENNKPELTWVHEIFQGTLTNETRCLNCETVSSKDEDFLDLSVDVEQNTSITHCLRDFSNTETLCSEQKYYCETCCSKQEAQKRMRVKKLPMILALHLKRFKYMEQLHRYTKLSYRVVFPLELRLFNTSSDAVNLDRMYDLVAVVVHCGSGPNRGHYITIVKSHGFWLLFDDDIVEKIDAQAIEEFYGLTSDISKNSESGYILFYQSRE
Sequence of UniProt O00487 (O00487 whole entry): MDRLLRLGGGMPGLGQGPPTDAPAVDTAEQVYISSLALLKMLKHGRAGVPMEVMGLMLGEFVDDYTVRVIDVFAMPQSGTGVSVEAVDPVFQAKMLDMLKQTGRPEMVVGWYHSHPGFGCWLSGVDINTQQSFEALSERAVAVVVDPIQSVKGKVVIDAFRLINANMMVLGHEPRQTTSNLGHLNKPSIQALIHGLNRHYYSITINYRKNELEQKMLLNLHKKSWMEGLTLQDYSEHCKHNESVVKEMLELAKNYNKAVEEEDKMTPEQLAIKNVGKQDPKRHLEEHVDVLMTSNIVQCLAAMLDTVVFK
Sequence of USP7 (Q93009 whole entry, looked up): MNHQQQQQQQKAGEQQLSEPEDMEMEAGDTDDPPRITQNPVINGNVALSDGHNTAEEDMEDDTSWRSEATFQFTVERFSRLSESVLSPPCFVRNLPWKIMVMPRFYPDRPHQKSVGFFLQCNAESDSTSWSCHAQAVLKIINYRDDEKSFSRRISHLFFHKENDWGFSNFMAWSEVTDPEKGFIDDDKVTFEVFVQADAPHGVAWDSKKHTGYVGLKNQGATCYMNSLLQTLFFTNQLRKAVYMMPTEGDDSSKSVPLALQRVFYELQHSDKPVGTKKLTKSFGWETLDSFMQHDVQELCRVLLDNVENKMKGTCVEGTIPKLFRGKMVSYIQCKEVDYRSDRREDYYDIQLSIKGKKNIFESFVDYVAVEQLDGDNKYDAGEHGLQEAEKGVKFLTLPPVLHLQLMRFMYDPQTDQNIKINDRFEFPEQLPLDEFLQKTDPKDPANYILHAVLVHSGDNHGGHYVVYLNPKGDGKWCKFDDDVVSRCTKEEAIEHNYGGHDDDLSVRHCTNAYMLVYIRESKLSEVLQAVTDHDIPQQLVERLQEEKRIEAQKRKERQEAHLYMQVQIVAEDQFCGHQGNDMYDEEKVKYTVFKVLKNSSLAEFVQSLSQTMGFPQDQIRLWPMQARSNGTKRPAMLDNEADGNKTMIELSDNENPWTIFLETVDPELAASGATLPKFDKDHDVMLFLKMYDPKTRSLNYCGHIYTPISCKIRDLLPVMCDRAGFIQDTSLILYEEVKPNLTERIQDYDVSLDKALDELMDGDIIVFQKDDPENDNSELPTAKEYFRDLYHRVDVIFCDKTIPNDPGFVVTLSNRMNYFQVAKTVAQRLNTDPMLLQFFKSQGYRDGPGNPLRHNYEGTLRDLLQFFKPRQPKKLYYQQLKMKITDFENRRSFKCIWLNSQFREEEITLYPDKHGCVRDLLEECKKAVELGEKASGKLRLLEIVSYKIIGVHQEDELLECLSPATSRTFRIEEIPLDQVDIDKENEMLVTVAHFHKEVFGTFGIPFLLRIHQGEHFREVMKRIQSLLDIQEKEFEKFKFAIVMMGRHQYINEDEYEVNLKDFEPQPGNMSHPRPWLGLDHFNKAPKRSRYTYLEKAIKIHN
Sequence of USP54 (Q70EL1 whole entry): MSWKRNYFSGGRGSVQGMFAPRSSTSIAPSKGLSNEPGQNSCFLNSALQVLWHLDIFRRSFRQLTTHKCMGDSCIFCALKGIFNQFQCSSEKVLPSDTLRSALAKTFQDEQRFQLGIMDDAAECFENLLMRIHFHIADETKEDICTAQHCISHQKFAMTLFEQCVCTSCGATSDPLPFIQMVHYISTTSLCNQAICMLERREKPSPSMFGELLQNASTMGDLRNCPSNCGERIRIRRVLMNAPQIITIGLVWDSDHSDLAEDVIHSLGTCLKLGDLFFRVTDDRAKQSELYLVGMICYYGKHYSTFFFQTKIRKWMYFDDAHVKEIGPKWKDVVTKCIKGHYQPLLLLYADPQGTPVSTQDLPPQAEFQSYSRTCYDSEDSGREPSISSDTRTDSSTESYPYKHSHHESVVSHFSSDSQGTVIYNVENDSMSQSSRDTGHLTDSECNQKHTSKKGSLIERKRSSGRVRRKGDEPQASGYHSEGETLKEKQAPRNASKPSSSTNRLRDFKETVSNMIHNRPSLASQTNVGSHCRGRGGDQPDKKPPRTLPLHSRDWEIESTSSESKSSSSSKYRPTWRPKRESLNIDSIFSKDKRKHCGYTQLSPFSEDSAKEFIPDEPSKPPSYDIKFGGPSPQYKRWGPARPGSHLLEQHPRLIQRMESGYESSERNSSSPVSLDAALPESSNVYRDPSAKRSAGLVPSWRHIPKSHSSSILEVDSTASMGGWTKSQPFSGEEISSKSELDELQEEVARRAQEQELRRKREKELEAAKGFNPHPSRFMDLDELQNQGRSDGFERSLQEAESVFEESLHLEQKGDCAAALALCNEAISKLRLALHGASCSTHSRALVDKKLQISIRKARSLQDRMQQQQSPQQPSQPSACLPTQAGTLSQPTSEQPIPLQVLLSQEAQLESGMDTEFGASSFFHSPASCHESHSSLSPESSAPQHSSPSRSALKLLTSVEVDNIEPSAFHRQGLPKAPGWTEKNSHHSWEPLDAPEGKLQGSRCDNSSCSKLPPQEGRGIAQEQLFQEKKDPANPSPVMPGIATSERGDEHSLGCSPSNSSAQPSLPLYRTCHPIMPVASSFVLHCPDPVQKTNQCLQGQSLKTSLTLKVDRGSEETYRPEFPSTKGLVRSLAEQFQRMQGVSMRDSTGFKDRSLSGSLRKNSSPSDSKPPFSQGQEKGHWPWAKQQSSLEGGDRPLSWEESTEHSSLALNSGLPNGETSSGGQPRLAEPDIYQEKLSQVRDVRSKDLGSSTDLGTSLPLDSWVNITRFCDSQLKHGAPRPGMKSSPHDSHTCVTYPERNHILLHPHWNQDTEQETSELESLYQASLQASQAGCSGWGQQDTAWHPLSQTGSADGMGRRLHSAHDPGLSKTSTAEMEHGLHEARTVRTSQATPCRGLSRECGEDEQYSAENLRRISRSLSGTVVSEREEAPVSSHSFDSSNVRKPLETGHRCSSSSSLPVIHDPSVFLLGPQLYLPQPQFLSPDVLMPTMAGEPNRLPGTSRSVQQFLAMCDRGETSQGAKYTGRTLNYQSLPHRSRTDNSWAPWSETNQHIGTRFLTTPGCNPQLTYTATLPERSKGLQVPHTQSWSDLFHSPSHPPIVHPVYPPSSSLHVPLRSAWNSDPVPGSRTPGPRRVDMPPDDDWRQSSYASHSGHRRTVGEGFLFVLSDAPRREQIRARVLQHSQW

Cc1noc(N2CCN(C(=O)CCl)CC2)n1.Cl
inactive: USP42 0.0551 | USP46 -0.0466 | USP47 -0.329 | USP48 0.0849 | USP5 0.492 | USP54 0.167 | USP7 -0.27 | USP8 -0.307 | USP9X -0.318 | UniProt O00487 0.0199
